This excerpt belongs to a sample that is enriched for hits.
Vaccinia mCherry: inhibitors of vaccinia virus infection (mCherry reporter signal). Vaccinia virus mCherry reporter infection, fluorescence. Potency, µM (titrated, usually from 36.5 µM), for inactives: top-dose activity change, negative = inhibition, most hits filed as inhibitors. 310,000 tested, 0.63% active. AID 720579; calls by dose curve; tested in A549 cells; note: potency is the fitted concentration of half-maximal effect; % is set by controls: 0 for no effect and ±100 for the full control effect; nearly all actives have a fitted effect of over 35% in size
VACV Venus inh: inhibitors of vaccinia virus (Venus reporter) | AID 720580 | Potency, µM (titrated, usually from 36.5 µM), without a hit: at the top dose activity change, negative = inhibition, most hits filed as inhibitors | 330,000 tested, 0.46% active | Vaccinia virus Venus reporter expression, fluorescence; calls by dose curve; tested in A549 cells; note: potency is the fitted concentration of half-maximal effect; % is set by controls: 0 for no effect and ±100 for the full control effect; nearly all actives have a fitted effect of over 30% in size
Shiga inhibitor: inhibitors of Shiga toxin in Vero cells | Vero cells, Shiga toxin protein synthesis inhibition reporter | inhibition, % at 38.7 µM | 290,000 tested, 9.2% active; in the data active = inhibition mostly above about 28%, no sharp cut-off; inactive = mostly below about 43%; note: 0% is about no effect
Marburg entry inh: blocks Marburg virus binding to or entry into cells. 300,000 tested, 1.8% active. Marburg virus pseudotyped entry inhibition, cell reporter. Potency, µM (series often up to 37.8 µM), for inactives: at the top dose activity change, negative = inhibition, actives largely listed as inhibitors; calls by dose curve; tested in HEK293 cells; note: potency is the fitted concentration of half-maximal effect; % is set by controls: 0 for no effect and ±100 for the full control effect
CHX counter: counter-screen for Shiga toxin inhibitors: cycloheximide protein synthesis inhibition; cell reporter, cycloheximide protein synthesis inhibition counterscreen; max response, %; 300,000 tested, 12% active; AID 2314; in the data active = max response mostly above about 13%, no sharp cut-off; inactive = mostly below about 14%; note: read at 38.3 µM for the half of the compounds with a filed dose; 0% is about no effect
Lassa entry inh: Lassa virus entry inhibition. AID 540256. Potency, µM (titrated, usually from 37.9 µM), for inactives: top-dose activity change, negative = inhibition, most hits filed as inhibitors. 300,000 tested, 1.2% active. Lassa virus pseudotype entry inhibition, cell reporter; calls by dose curve; tested in HEK293 cells; note: potency is the fitted concentration of half-maximal effect; % is set by controls: 0 for no effect and ±100 for the full control effect; nearly all actives have a fitted effect of over 50% in size
Active calls of the source: *; i = inactive; ? = inconclusive; . = not tested or not shown; + = active, no number; [ ] = remark or other dose.

SMILES	Vaccinia mCherry	VACV Venus inh	Shiga inhibitor	Marburg entry inh	CHX counter	Lassa entry inh
CCN(CC)C(=O)/C=C/c1ccccc1	i	-10%	.	.	.	.
CCN(C(=O)C1CCN(S(=O)(=O)c2ccc3c(c2)CCCN3C(C)=O)CC1)c1cccc(C)c1	2%	1%	.	.	.	-6%[46.1 µM]
Cc1ccccc1CC(=O)N1CC(C)OC(C)C1 (stereo unspecified)	.	.	-7	.	-3	.
c1ccc2c(N3CCCCC3)nc(N3CCCCC3)nc2c1	-13%	0%	-5	26%	-4	?
COCn1c(-c2ccc(OC)cc2)nc2ccccc21	i	-22%	+	-17%[46.1 µM]	51*	-19%
O=C(CCCOc1ccccc1)N1CCN(c2ccccn2)CC1	i	-24%	115*	?	27*	?
COc1ccccc1-c1ccc(C(=O)N(C)CC2COCCO2)c(N2CCN(c3ccccc3F)CC2)n1 (stereo unspecified)	-7%	-11%	.	.	.	.
CC1=CC(C)(C)N(C(=O)CCl)c2cc(C)ccc21	-8%	-10%	-4	?	0	9%[46.1 µM]
CCOc1nc(NCc2ccco2)nc(Nc2ccc(OC)cc2)n1	-12%	-25%	28	2%	27*	6%
COc1ccc(Nc2cc(C)c3ccc(O)cc3n2)cc1	.	.	52*	.	46*	.
COc1cccc(NC(=O)Cn2c(=O)n(CCC(=O)NCc3ccccc3OC)c(=O)c3ccccc32)c1	-13%	-6%	.	13%[46.1 µM]	.	?
CCC(=O)Nc1cccc(-c2nc3ccc(C)cc3o2)c1	-5%	-17%	125*	?	52*	-21%[46.1 µM]
Cc1ccc(/C=C/C(=O)N2CCN(S(=O)(=O)c3cccs3)CC2)o1	.	.	-4	.	23*	.
CC1SC(c2ccc(F)cc2)N(CCc2ccccc2)C1=O (stereo unspecified)	i	-15%	42*	0%[46.1 µM]	24*	3%[46.1 µM]
O=C1CCC/C(=N/NC(=O)c2sc3ccccc3c2Cl)C1	.	.	22	.	18*	.
COc1cc2ccccc2cc1C(=O)Nc1ccc(CN2CCOCC2)cc1	-2%	-1%	35	18%[46.1 µM]	20*	.
COc1ccc(CNC(=O)CN(C)S(=O)(=O)c2ccc3nc(C)sc3c2)cc1	2%	-8%	.	7%[46.1 µM]	.	17%[46.1 µM]
O=c1oc2c(-c3ccc([N+](=O)[O-])cc3)cc(O)cc2s1	?	-16%	6	-14%[46.1 µM]	15*	?
CN(Cc1ccon1)C(=O)c1cnn(-c2nccc(-c3ccc4c(c3)OCO4)n2)c1C1CC1	i	-27%	.	.	.	.
Nc1ccc(S(=O)(=O)N2CCOCC2)cc1	-11%	-9%	.	.	.	.
COc1cc(/C=N/NC(=O)c2ccc(O)cc2)ccc1OCC(=O)N1CC(C)OC(C)C1 (stereo unspecified)	i	-11%	37*	0%[46.1 µM]	14*	3%
N#C/C(=N\Nc1cccc(F)c1)C(=N)N1CCCCCC1	i	-9%	41*	?	26*	-10%[46.1 µM]
Cn1cccc1CN1CCC[C@]2(N[C@H](c3ccccc3)[C@@H]3C(=O)N(Cc4ccccc4)C(=O)[C@@H]32)C1=O	-19%	-18%	.	.	.	.
O=C(/C(C=Nc1cc2c(oc1=O)CCCC2=O)=C(\O)c1ccccc1)c1ccccc1	.	.	125*	-4%	40*	4%
COc1cccc(NC(=O)N2CCCC2)c1	.	.	54*	.	27	.
SMILES	Vaccinia mCherry	VACV Venus inh	Shiga inhibitor	Marburg entry inh	CHX counter	Lassa entry inh
C(=N\NCc1ccccc1)/c1ccc2nccnc2c1	.	.	64*	.	37*	.
Cc1cccc(N2CCN(C(=O)c3cc(COc4ccc(F)c(F)c4)on3)CC2)n1	.	.	59	.	40*	.
CC(C)(C)NC(=O)C(c1c[nH]c2ccccc12)N(C(=O)Cn1nnc(-c2ccc(F)cc2)n1)c1cccc(O)c1 (stereo unspecified)	?	?	-9	11µM*	-2	?
CCC1C(=O)Nc2ccccc2N1C(=O)COc1ccccc1 (stereo unspecified)	i	4%	11	-16%[46.1 µM]	-3	-9%[46.1 µM]
Cc1ccccc1C1(CC(=O)N2CCCCC2c2cccnc2)CC(=O)N(C2CCCC2)C1=O (stereo unspecified)	-18%	-21%	.	.	.	.
CC1CCc2nc(NC(=O)c3ccc(S(=O)(=O)N4CCCc5ccccc54)cc3)sc2C1 (stereo unspecified)	-10%	-18%	-4	?	-4	-19%
COc1ccc2ccccc2c1CN1CCOc2ccc(CN3CCN(CCO)CC3)cc2C1	-10%	-7%	.	.	.	.
COCCn1c(-c2ccccc2)nc2ccccc21	3%	6%	96*	?	66*	11%
Oc1cccc(/C=N/N2CCCCC2)c1O	0%	-16%	96*	.	40*	.
N#Cc1cncc(-c2ccc3c(c2)OCCOCCOCCOCCOCCO3)n1	-19%	-8%	-1	1%	2	?

Screening data as filed in PubChem.
